Test results from PubChem BioAssay (NCI).
This is part of a sample that, as a whole, favours compounds with a hit. Of some 83,000 tested, about 20% had one in any assay.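 The endpoint reported here, percent growth, reads 100 for growth as untreated, 0 for no net growth and -100 for all cells dead.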 Calls of active or inactive are those of the source.

Test system: NCI/ADR-RES ovarian
Assay: NCI-60 one-dose screen, 48 h (100 = growth as untreated, 0 = no growth, -100 = all killed)
Settings: 10 µM
Description: Growth inhibition of the NCI/ADR-RES human […] tumor cell line is measured as a screen for anti-cancer activity. Cells are grown in 96 well plates and exposed to the test compound for 48 hours. Compounds are tested at a single concentration, which is 10^-5 M for most compounds. The reported endpoint is percent growth (GI% or GIPRCNT), where numbers from 0 - 100% represent growth inhibition, and numbers from -100% - 0 represent cell death. For example, a value of 40 represents 60% growth inhibition. A value of 0 means no net growth occurred over the course of the experiment. A value of -40 indicates 40% of cells at the beginning of the experiment died by the end of the experiment. A value of -100 means all cells are dead at the end of the experiment.
NCI-60 Human Tumor Cell Lines Screen was performed using the standard one-dose NCI protocol, which is described in more detail at https://dtp.cancer.gov/discovery_development/nci-60/default.htm.
Compounds with GIPRCNT values below 10 were considered active. Activity score was based on GIPRCNT using the following formula: […]
Score is 0 for GIPRCNT values of 100 or above, 50 for GIPRCNT values of 0, and 100 for GIPRCNT values of -100.

SMILES	growth
Cc1ccc(NC(=O)Nc2cccnc2)cc1NC(=O)Nc1cccnc1	87.6% (inactive)
Clc1ccc(Sc2nc(NC3CC3)nc(Sc3ccc(Cl)cc3)n2)cc1	78.3% (inactive)
COc1cc(/C=N/NC(=O)c2ccccc2Nc2cccc(C(F)(F)F)c2)cc(OC)c1OC	12.6% (inactive)
CCCCCCNC(=O)Oc1ccc(/C(=C(/CC)Cc2ccccc2)c2ccc(OCCN3CCCCC3)cc2)cc1	81.8% (inactive)
CCn1cc(C(=O)O)c(=O)c2cnc(N3CCCC3)nc21	102% (inactive)
NC(=O)CC1(c2ccccc2)CCCCC1	107% (inactive)
Cc1cc(Cl)nc(N(CCCNc2ccnc3cc(Cl)ccc23)Cc2cccs2)n1	0.179% (active)
Cc1ccc(Nc2nnc(-c3cc(-c4ccncc4)n(-c4ccccc4)n3)s2)cc1	59.2% (inactive)
COc1cc(C(=O)N2CCN(c3ccccc3OC)CC2)c(N)cc1OCCCN1CCN(c2ccccc2OC)CC1	80.1% (inactive)
O=[N+]([O-])c1cccc(N=Cc2ccc3c(c2)OCO3)c1	105% (inactive)
O=c1c2ccccc2nc(SCCN2CCCCC2)n1CCc1ccccc1	87.6% (inactive)
Nc1c(C(=O)Nc2cccc(F)c2)sc2nc3c(cc12)C(=O)CCC3	13.3% (inactive)
Cc1nc2c(c(=O)[nH]1)OCN(Cc1ccccc1)C2	107% (inactive)
O=C(Nc1cccc(-n2cc(-c3ccncc3)c(-c3ccc(O)c(Cl)c3)n2)c1)c1ccc(Cl)c(Cl)c1	49.6% (inactive)
COc1ccc(-c2nc3sccn3c2-c2nc3c([nH]2)C(=O)c2ccccc2C3=O)cc1	86.5% (inactive)
O=C(CC(c1ccccc1)N1CCOCC1)c1ccccc1 (stereo not given)	91.2% (inactive)
CCN1CCN(c2nc3ccccc3c3c(=O)c4ccccc4sc23)CC1	37.8% (inactive)
N#Cc1cccc(OCc2nc(N)nc(N)c2-c2ccc(Cl)c(Cl)c2)c1	34.1% (inactive)
COc1ccc(Nc2cc(C)nc(NCCCNc3ccnc4cc(Cl)ccc34)n2)cc1	29% (inactive)
CCN(CC)CCSCCCNc1c2ccc(Cl)cc2nc2ccc(OC)cc12	1.58% (active)

SMILES	growth
C#Cc1ccc(-n2c(/C=C/c3ccc(O)cc3)nc3ncccc3c2=O)cc1	55% (inactive)
Nc1ccc2c(c1)C1(CCC2)NC(=O)NC1=O (stereo not given)	108% (inactive)
Cn1c(C(N)=O)cc2c1-c1nc(Nc3ccccc3)ncc1CCC2	66.3% (inactive)
O=C(c1ccc(Cl)cc1Cl)N1CCOCC1	96.5% (inactive)
O=C1C(c2ccccc2)C2C=CC(C2)N1O (stereo not given)	112% (inactive)
Cc1cc(C)c2c(n1)sc1c(Nc3ccc(Cl)cc3)ncnc12	15.1% (inactive)
COc1cc(-c2nc(-c3nnc(-c4ccc(F)c(Cl)c4)o3)c3ccccn23)cc(OC)c1OC	21% (inactive)
CCN(CC)CCNC(=O)c1ccc(NC(C)=O)cc1	96.9% (inactive)
O=c1[nH]c(-c2ccc(Cl)cc2)nc2sc3c(c12)CCCC3	81.8% (inactive)
COc1ccc(Nc2ccnc(NCCNc3ccnc4cc(Cl)ccc34)n2)cc1	66.8% (inactive)
COc1ccc2c(c1)-c1c(c3cc(OC)ccc3n(CCN(C)C)c1=O)C2=O	-1.87% (active)
Cc1cc(Cc2cc(C)c(O)c(C)c2)cc(C)c1O	19.4% (inactive)
COc1ccc(-c2cc(/C=C3\C(=O)Nc4ccc(OC)cc43)[nH]n2)cc1	21.7% (inactive)
COc1ccc(S(=O)(=O)NCCCNc2nccc(-c3c(-c4ccc(F)cc4)nc4sccn34)n2)cc1	53.3% (inactive)
CC/C(=N\N=C(/CC)c1ccc(Br)cc1)c1ccc(Br)cc1	105% (inactive)
O=C1NC(=O)N(Cc2ccccc2)CC1Br (stereo not given)	56.6% (inactive)
COc1ccc(Nc2ncnc3c2c(SC)nn3-c2ccccc2)cc1	91.9% (inactive)
CN(C)N=Nc1nn(C(=O)Nc2ccc(Cc3ccccc3)cc2)c2ccccc12	46.6% (inactive)
COc1cccc(C(=O)Nc2ccc(CN3CCc4nc5cc(OC)c(OC)cc5cc43)cc2)c1	47.1% (inactive)
CSc1nc(=O)n(Cc2ccc(F)cc2)c(=O)n1Cc1ccc(C)cc1	86.6% (inactive)
